Laboratory results reported in PubChem BioAssay AID2158 (National Center for Advancing Translational Sciences (NCATS), 2009).
Several values for one entry are separate records, joined by “and”; a condition that tells them apart may be missing. Equal entries are not always repeated. Results filed as inconclusive are left out. Values without a mark were called inactive. Activity calls are given as the source filed them. Calls follow the shape of the dose curve; as a rule, active = well fitted inhibition curve with a large enough effect; inconclusive = small, poorly fitted or top-dose-only effect; inactive = no such curve, though single readings can be large or run the other way.

molecular target: Cruzipain (Trypanosoma cruzi) (UniProt P25779); assay: Confirmation qHTS Assay for Inhibitors of Cruzain; conditions: purified cruzain, Z-FR-AMC fluorescence, 0.01% Triton; also: nearly all actives have a fitted effect of over 40% in size;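 as to activity change, negative = inhibition: plate controls were uninhibited enzyme control for no effect and buffer wells lacking enzyme for full effect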
Sequence (P25779 123-467 limits assumed): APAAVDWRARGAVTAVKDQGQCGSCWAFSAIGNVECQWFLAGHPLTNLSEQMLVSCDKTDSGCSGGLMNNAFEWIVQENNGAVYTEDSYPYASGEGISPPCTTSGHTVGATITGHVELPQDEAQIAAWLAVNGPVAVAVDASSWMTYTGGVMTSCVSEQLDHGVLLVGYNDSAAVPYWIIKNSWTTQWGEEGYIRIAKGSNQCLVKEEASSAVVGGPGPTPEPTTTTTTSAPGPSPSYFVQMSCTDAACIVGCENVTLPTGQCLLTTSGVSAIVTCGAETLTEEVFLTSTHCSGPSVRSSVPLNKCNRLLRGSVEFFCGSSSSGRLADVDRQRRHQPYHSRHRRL
Method in brief: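 Reaction progress from the 60 s rise in AMC fluorescence (ex 360, em 450 nm) after adding 2 uM Z-FR-AMC. Before this, 1.5 nM cruzain sat 15 min at room temperature with compound in pH 5.5 acetate buffer with 5 mM DTT and 0.01% Triton X-100.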
Potency is read from the fitted curve at half-maximal effect.

SMILES | Potency | activity change, negative = inhibition
N#Cc1nc(Nc2cccc(Cl)c2)c2ncn(C3CCCC3)c2n1 | 0.0501 µM (active) | –
CCC(C)NC(=O)c1ccc2nc(-c3ccco3)c(-c3ccco3)nc2c1 (centres undefined) | 7.08 µM (active) | –
CCc1ccc2[nH]c(=O)c(CN(Cc3cccnc3)Cc3nnnn3Cc3ccccc3)cc2c1 | – | -20.9%
Cc1cccc2cc(CN(Cc3ccccc3)Cc3nnnn3Cc3ccccc3)c(=O)[nH]c12 | – | -11.7%
Cc1cccc(C(=O)NC2CCN(C#N)CC2)c1 | – | -3.52% and 7.39%
CCN(Cc1ccccc1)c1nc2c(S(=O)(=O)c3ccccc3)nnn2c2ccc(Cl)cc12 | – | -6.48%
COc1ccc(-c2nnc(NC(=O)c3ccc(S(=O)(=O)N4CCCc5ccccc54)cc3)o2)cc1 | – | -17.1%
Cc1ccccc1-n1c(C)cc(/C=C2/C(=N)N3C(c4ccccc4)=CSC3=NC2=O)c1C | – | -3.9%
CCC(C(=O)NC1CCCCC1)n1c(SCc2ccc(F)cc2)nc2ccncc21 (centres undefined) | 4.47 µM (active) | –
O=C(CNC(=O)c1ccc2ccccc2c1)OC(C(=O)Nc1cc(C(F)(F)F)ccc1Cl)c1ccccc1 (centres undefined) | 4.47 µM (active) | –
Cc1ccc(OCCCn2c(CCCNC(=O)C3CCCCC3)nc3ccccc32)cc1 | – | -20.3%
CNC(=O)c1ccc2nc(-c3cccc(C)c3)c(-c3cccc(C)c3)nc2c1 | – | -24.1%
O=C(CNC(=O)c1cccc2ccccc12)OC(C(=O)Nc1cc(C(F)(F)F)ccc1Cl)c1ccccc1 (centres undefined) | 12.6 µM (active) | –
O=C(CNC(=O)c1ccccc1)OCC(=O)c1cccc2ccccc12 | – | -21.8%
Cc1csc(N/N=C/c2ccc(O)c([N+](=O)[O-])c2)n1 | – | -63.9%
CCCCNc1nc(C#N)nc(Nc2ccccc2)n1 | 0.891 µM (active) | –
N#Cc1nc(N2CCCCC2)nc(N(c2ccccc2)c2ccccc2)n1 | 2.24 µM (active) | –
Cc1ccccc1NC(=O)CSc1nnc(-c2ccco2)c(-c2ccco2)n1 | 14.1 µM (active) | –
COc1ccccc1-c1nn2c(-c3cc(-c4ccccc4)n[nH]3)nnc2s1 | – | -18.8%
O=C(CNC(=O)C1CCCCC1)OCC(=O)c1ccc2c(c1)CCC2 | 6.31 µM (active) | –

SMILES | Potency | activity change, negative = inhibition
COc1ccc(-c2nn3c(-c4cc(C)[nH]n4)nnc3s2)cc1 | – | -13.7%
CC1=CC(=NOC(=O)/C=C/c2ccccc2)C=C(C)C1=O | 3.98 µM (active) | –
COC(=O)Cn1c(=NC(=O)c2ccc(Cl)s2)sc2cc(C)ccc21 | – | -20%
COc1nc(C#N)nc(N2CCCCC2)n1 | 2.82 µM (active) | –
Cc1ccc(S(=O)(=O)NC(N)=NCCC[C@@H](NC(=O)CNC(=O)c2ccccc2)C(=O)Nc2cc(C(F)(F)F)ccc2Cl)cc1 | – | -20%
CCOC(=O)c1ccc(N2CSC3=C(C#N)C(c4cccs4)CC(=O)N3C2)cc1 (centres undefined) | – | -9.35%
CCC(C(=O)NC1CCCCC1)n1c(SCc2cccc(F)c2)nc2ccncc21 (centres undefined) | 6.31 µM (active) | –
O=C(CNC(=O)C1CCCCC1)OCC(=O)c1cccc(Cl)c1 | 2.82 µM (active) | –
N#Cc1nc(Nc2cccc([N+](=O)[O-])c2)nc(NC2CCCC2)n1 | 0.0631 µM (active) | –
O=C(COC(=O)CNC(=O)c1ccccc1Cl)Nc1ccccc1Cl | 3.55 µM (active) | –
N#Cc1nc(-c2cccs2)oc1N1CCOCC1 | – | -30.8%
O=C(NCCc1nc2ccccc2n1CCCCOc1ccccc1)C1CCCCC1 | 0.562 µM (active) | –
N#Cc1nc(Nc2cc(F)cc(F)c2)c2ncn(CC(F)F)c2n1 | 0.01 µM (active) | –
CC[C@@H](C)[C@H](NC(=O)OC(C)(C)C)c1nnc(S(=O)(=O)Cc2cc(C)ccc2C)o1 | 14.1 µM (active) | –
COc1ccccc1CCNC(=O)CNC(=O)Cc1cccc2ccccc12 | – | 5.36%
N#CN1CCC(NC(=O)c2ccc(F)cc2)CC1 | – | 0.471%
N#Cc1nc(Nc2cccc(-c3ccccc3)c2)nc(NC2CCCC2)n1 | 2.24 µM (active) | –
CC(=O)c1nnn(-c2nc(C#N)nc(N3CCOCC3)n2)c1C | – | 4.76%
